In assay [1] the target is Cellular tumor antigen p53 (Homo sapiens) (UniProt P04637). In words: Primary qHTS for small molecule compounds that upregulate eGFP-tagged delta133p53alpha (in N-terminal) cells. (AID 2060322). Also: nearly all actives have a fitted effect of over 75% in size. Also: potency is read from the fitted curve at half-maximal effect.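 As to activation: cells pre-induced with doxycycline then dosed without doxycycline; series mostly up to about 56 µM; 0% = DMSO vehicle and 100% = reference activator.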 The settings on record: NCI-H358 eGFP-delta133p53alpha fluorescence, 24 h; activation: active compounds read high. Put shortly:
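NCI-H358 cells pre-induced 24 h with 10 ng/ml doxycycline for eGFP-delta133p53alpha, plated dox-free and exposed 24 h at 37C to titrated compounds. Fixed, Hoechst-stained; gated GFP peak intensity by laser scanning cytometry, normalized to DMSO (0%) and 57.5 uM 5-azacytidine (100%).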
For orientation: In qHTS, concentration-response curves come from the screen itself.

The target in assay [2] is Aldehyde dehydrogenase, mitochondrial (Homo sapiens) (UniProt P05091). In words: qHTS for Inhibitors of the Aldehyde Dehydrogenase Family (ALDH2) Primary screen (AID 2061308).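 Also: plate controls were vehicle for no effect and reference inhibitor for full effect; nearly all actives have a fitted effect of over 55% in size.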
The target in assay [3] is Retinaldehyde dehydrogenase 3 (Homo sapiens) (UniProt P47895). The assay can be described thus: qHTS for Inhibitors of the Aldehyde Dehydrogenase Family (ALDH1A3) Primary screen (AID 2061315).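 Also: plate controls were DMSO vehicle for no effect and reference inhibitor for full effect.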

Records with an inconclusive call do not appear. Unmarked numbers belong to inactive results. Calls of active or inactive are those of the source. Calls follow the shape of the dose curve; as a rule, active = well fitted curve in the direction sought with a large enough effect; inconclusive = small, poorly fitted or top-dose-only effect, or another doubt; inactive = no such curve, though single readings can be large; an effect the other way counts as inactive or inconclusive. Square brackets hold non-standard residues; d marks the D form. Peptide text beside a SMILES is read from it. ξ: configuration not given here. ξPhe(βξ-Me) = CC(c1ccccc1)C(N)C(=O)O; GABA = NCCCC(=O)O

Cellular tumor antigen p53 (Homo sapiens), sequence (P04637 whole entry, looked up): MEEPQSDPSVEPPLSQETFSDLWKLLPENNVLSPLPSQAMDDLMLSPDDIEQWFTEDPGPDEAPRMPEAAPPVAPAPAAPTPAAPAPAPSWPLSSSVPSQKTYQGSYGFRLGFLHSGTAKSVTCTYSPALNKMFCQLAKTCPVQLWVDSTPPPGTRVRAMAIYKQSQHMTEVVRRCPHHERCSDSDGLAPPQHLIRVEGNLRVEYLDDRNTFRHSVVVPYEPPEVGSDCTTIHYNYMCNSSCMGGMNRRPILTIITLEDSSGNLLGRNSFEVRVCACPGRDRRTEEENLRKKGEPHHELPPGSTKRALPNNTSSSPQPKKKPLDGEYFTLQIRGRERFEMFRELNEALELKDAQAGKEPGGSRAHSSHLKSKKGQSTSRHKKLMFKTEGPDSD

Regarding `CC(C)=C1CC2[C@](C)(CC[C@@H](OC(=O)C3(C)OC3C)[C@@]2(C)O)CC1=O` (stereo not given in full), in assay [1], the activation is -20.6%. The Potency entry in assay [2] and in assay [3] was “inactive” in each case.
Consider `CC1(C)CCCC2(C)C1C(O)C=C(CO)C2(O)C(=O)O` (stereo not given), for which, in assay [1], the activation is -13.7%. Besides, the Potency entry in assay [2] and in assay [3] was “inactive” in each case.
On to `O=C1[C@H](O[C@@H]2O[C@H](CO)[C@@H](O)[C@H](O)[C@H]2O)Oc2ccccc2N1O`, for which, in assay [1], the activation was 14.3%. Also, the Potency entry in assay [2] and in assay [3] was “inactive” each time.
Consider `C[C@@H]1C[C@H]2O[C@@]3(O[C@@H]2C(C)(C)O)C(O)[C@@]2(C)C4CCC5C(C)(C)[C@@H](O[C@H]6OC[C@H](O)[C@@H](O)[C@@H]6O)CC[C@@]56C[C@@]46CC[C@]2(C)C13` (stereo not given in full), for which the activation in assay [1] was -26.7%. The Potency entry in assay [2] and in assay [3] was “inactive” throughout.
On to `C/C(=C\CC[C@@H](C)[C@H]1CC(O)[C@@]2(C)C3CC[C@H]4C(C)(C)[C@@H](OC5OCC(O)C(O)C5OC5OC(CO)C(O)C(O)C5O)CC[C@@]45C[C@@]35CC(O)[C@]12C)C(=O)O` (stereo not given in full), for which, in assay [1], the activation is -16.8%. Moreover, the Potency entry in assay [2] and in assay [3] was “inactive” throughout.
As for `COC(=O)[C@@]1(O)C=CC[C@@H]2[C@@]3(C)C[C@@H](c4ccoc4)OC(=O)[C@H]3CC[C@]21C`, in assay [1], the activation was 7.14%. The Potency entry in assay [2] and in assay [3] was “inactive” in each case.
Regarding `CC1(C)CCCC2(C)C(CO)C(CO)=CCC12` (stereo not given), the activation in assay [1] is -3.82%. The Potency result in assay [2] and in assay [3] was “inactive” each time.
`COc1cc(C2OCC3(O)C(c4ccc(O[C@@H]5O[C@H](CO)[C@@H](O)[C@H](O)[C@H]5O)c(OC)c4)OCC23O)ccc1O` (stereo not given in full): the activation in assay [1] was -6.11%. For the same compound, the Potency entry in assay [2] and in assay [3] was “inactive” in each case.
Consider `C/C1=C\CCC2=C[C@@H](OC2=O)c2c(C)coc2C1`, for which the activation in assay [1] was 13.4%. The Potency result in assay [2] and in assay [3] was “inactive” throughout.
On to `CC(O)(CC(=O)O)CC(=O)O[C@@H]1[C@@H](O)[C@H](OCCc2ccccc2)O[C@H](CO)[C@H]1O` (stereo not given in full), for which the activation in assay [1] was 3.82%. Besides, the Potency entry in assay [2] and in assay [3] was “inactive” each time.
As to `CC1=C(C(=O)O)/C(=C\CO[C@@H]2O[C@H](CO)[C@@H](O)[C@H](O)[C@H]2O)C(OC(=O)/C=C\c2ccc(O)cc2)C1` (stereo not given in full), the activation in assay [1] is 8.93%. Also, the Potency entry in assay [2] and in assay [3] was “inactive” in each case.
In the case of `COc1cc(O)cc2c1C(=O)OC(C)C2` (stereo not given), the activation in assay [1] was -13%. The Potency result in assay [2] and in assay [3] was “inactive” throughout.
In the case of `CC1=CC2/C=C(\C)CCC3OC(C)(C)OC3CCC(=O)C23C(=O)NC(CC(C)C)C3C1C` (stereo not given), the activation in assay [1] was -10.7%. The Potency entry in assay [2] and in assay [3] was “inactive” each time.
For `Cc1cc(CS(=O)(=O)c2ccccc2)cc(OCc2ccc(CN3CCC[C@H]3CO)cc2)c1`, the activation in assay [1] is -28.2%. Also, the Potency result in assay [2] and in assay [3] was “inactive” in each case.
Turning to `C[C@@H]1O[C@@H](O[C@H]2[C@H](O)[C@@H](O[C@@H]3O[C@H](CO)[C@@H](O)[C@H](O[C@@H]4O[C@H](CO)[C@@H](O)[C@H](O)[C@H]4O)[C@H]3O)[C@H](O[C@H]3CC[C@@]4(C)C(=CC[C@@H]5C4CC[C@@]4(C)C5C[C@@H]5OC6(CC[C@@](C)(CO[C@@H]7O[C@H](CO)[C@@H](O)[C@H](O)[C@H]7O)O6)[C@@H](C)[C@@H]54)C3)O[C@@H]2CO)[C@H](O)[C@H](O)[C@H]1O` (stereo not given in full), the activation in assay [1] was -25.2%. Moreover, the activity change, negative = inhibition in assay [2] is 9.58% [at 11.2 µM]; in assay [3], 9.26% [at 11.2 µM].
For the compound `COC(=O)C1=CO[C@@H](O[C@@H]2O[C@H](CO)[C@@H](O)[C@H](O)[C@H]2O)[C@H]2[C@@H]1C=C[C@]21C=C([C@H](C)OC(=O)/C=C/c2ccc(O[C@@H]3O[C@H](CO)[C@@H](O)[C@H](O)[C@H]3O)cc2)C(=O)O1`, the activation in assay [1] was -1.79%. The Potency result in assay [2] and in assay [3] was “inactive” each time.
For the compound `C=C1C(=O)OC2/C=C(\C)CC3C=C(CC/C=C(\C)CCC12)C(=O)O3` (stereo not given), the Potency in assay [1] was 6.59 µM (active). The Potency entry in assay [2] and in assay [3] was “inactive” in each case.
Consider `Cn1c(=O)n(-c2ccc(C(C)(C)C#N)cc2)c2c3cc(C#Cc4cccnc4)ccc3ncc21`, for which, in assay [1], the activation is 26.8%. For the same compound, the Potency entry in assay [2] and in assay [3] was “inactive” in each case.
Consider `CC(=O)O[C@H]1C[C@@](O)(C(C)C)[C@@H]2[C@@H](OC(=O)c3ccc(O)cc3)CC(C)=CC[C@@]12C`, for which, in assay [1], the activation was 21.4%. Further, the Potency entry in assay [2] and in assay [3] was “inactive” throughout.
As for `CC(=O)C=C=C1C(C)(C)CC(O[C@@H]2O[C@H](CO)[C@@H](O)[C@H](O)[C@H]2O)CC1(C)O` (stereo not given in full), in assay [1], the activation is -1.79%. Further, the Potency result in assay [2] and in assay [3] was “inactive” in each case.
On to `CC(C)CC1NC(=O)C(C(C)c2ccccc2)NC(=O)C(C(C)C)NC(=O)C(C)NC(=O)CCCNC(=O)C(Cc2c[nH]c3ccccc23)NC(=O)C(C)NC1=O` (stereo not drawn) (cyclo([GABA]AV[ξPhe(βξ-Me)]LAW); configuration not given here), for which the activation in assay [1] is 8.4%. Besides, the Potency entry in assay [2] and in assay [3] was “inactive” each time.
As for `CC1=CC(=O)[C@@]2(C(C)C)C[C@@H]12`, the activation in assay [1] is 17.7%. Moreover, the Potency entry in assay [2] and in assay [3] was “inactive” in each case.
For `CC1(C)C2CC[C@@]34CC(CC[C@H]3[C@]2(C)CC[C@@H]1O[C@@H]1O[C@H](CO)[C@@H](O)[C@H](O)[C@H]1O)[C@](C)(O)C4` (stereo not given in full), the activation in assay [1] was -22.1%. Also, the Potency result in assay [2] and in assay [3] was “inactive” throughout.
As to `CC1=C2C(=O)C=C(CO[C@@H]3O[C@H](CO)[C@@H](O)[C@H](O)[C@H]3O)[C@@H]2[C@H]2OC(=O)[C@H](C)[C@@H]2[C@@H](O)C1`, in assay [1], the activation was -7.63%. For the same compound, the Potency result in assay [2] and in assay [3] was “inactive” each time.
With `CC(=O)OC(C)(C)/C=C/C(=O)[C@](C)(O)[C@H]1C(O)C[C@@]2(C)[C@@H]3CC=C4[C@@H](C=C(O[C@@H]5O[C@H](CO)[C@@H](O)[C@H](O)[C@H]5O)C(=O)C4(C)C)[C@]3(C)C(=O)C[C@]12C` (stereo not given in full), in assay [1], the activation was 22.3%. For the same compound, the Potency entry in assay [2] and in assay [3] was “inactive” throughout.

The values above are taken from PubChem BioAssay (NCATS).
